From PubChem BioAssay (NCATS)
Records with an inconclusive call do not appear. Activity calls are given as the source filed them. Calls come from the whole dose curve; as a rule, active = well fitted cell-killing curve with a large enough effect; inconclusive = small, poorly fitted or top-dose-only effect; inactive = flat fitted curve, though single readings scatter.

assay: qHTS assay to identify small molecule inhibitors of chordoma cells - UCH-2 (AID 1259356); details: UCH-2 chordoma viability, CellTiter-Glo ATP luminescence, 48 h; series mostly up to 46.1 µM; activity change, negative = inhibition: at the top concentration
% is set by controls: 0 for no effect and ±100 for the full control effect.

Row | SMILES | activity change, negative = inhibition
1 | Oc1c(Cl)cc(Cl)cc1Sc1cc(Cl)cc(Cl)c1O | 4.43% (inactive)
2 | Oc1ccc(Cl)cc1Sc1cc(Cl)ccc1O | 1.61% (inactive)
3 | C[C@@H]1C(=O)NC2=Nc3cccc(Cl)c3CN21 | 15.7% (inactive)
4 | O=C(CCN1CCC(c2ccccc2)C1)c1ccc2c(c1)OCCO2 (configuration not stated) | -19.2% (inactive)
5 | COc1ccc(CN2CCN(C(c3ccc(F)cc3)c3ccc(F)cc3)CC2)c(OC)c1OC | -2.32% (inactive)
6 | COc1cc(-c2ccc(=O)[nH]n2)ccc1OC(F)F | -0.0943% (inactive)
7 | Cc1c(C(N)=O)cc([N+](=O)[O-])cc1[N+](=O)[O-] | 6.47% (inactive)
8 | CCCCCCCCCCCCCCNCCO | 19.8% (inactive)
9 | NC(CO)(CO)CO | -2.12% (inactive)
10 | Cc1ccc(O)c2ncccc12 | 10.1% (inactive)
11 | C#C[C@]1(OC(C)=O)CC[C@H]2[C@@H]3CCC4=C[C@@H](OC(C)=O)CC[C@@H]4[C@H]3CC[C@@]21C | 0.526% (inactive)
12 | NC(=NCCCCCCN=C(N)/N=C(\N)Nc1ccc(Cl)cc1)/N=C(\N)Nc1ccc(Cl)cc1 | -3.4% (inactive)
13 | CC/C(=C(/CC)c1ccc(O)cc1)c1ccc(O)cc1 | -1.36% (inactive)
14 | CCCCCCc1ccc(O)cc1O | -0.735% (inactive)
15 | CC(=O)Oc1ccc2c(c1)CC[C@@H]1[C@@H]2CC[C@]2(C)[C@@H](O)CC[C@@H]12 | -1.55% (inactive)
16 | O=c1c(-c2ccccc2)c1-c1ccccc1 | 2.15% (inactive)
17 | Clc1ccc2c(c1)CCc1cccnc1C2=C1CCNCC1 | 1.93% (inactive)
18 | COc1cc2c(cc1OC)C(C(C(=O)N(CCc1ccc(OC)c(OC)c1OC)CCc1ccc(OC)c(OC)c1OC)c1ccccc1)=NCC2 (configuration not stated) | 6.66% (inactive)
19 | Cc1c(F)c(N2CCNC(C)C2)cc2c1c(=O)c(C(=O)O)cn2C1CC1 (configuration not stated) | -12.7% (inactive)
20 | C#C[C@]1(O)CC[C@H]2[C@@H]3CCC4=CC(=O)CC[C@@H]4[C@H]3CC[C@@]21C | 4.1% (inactive)
21 | COC(=O)[C@@H]1CC2=CC(=O)CC[C@]2(C)[C@@]23O[C@@H]2C[C@@]2(C)[C@@H](CC[C@@]24CCC(=O)O4)[C@H]13 | 6.61% (inactive)
22 | CCCC1O[C@@H]2C[C@H]3[C@@H]4CCC5=CC(=O)C=C[C@]5(C)[C@H]4[C@@H](O)C[C@]3(C)[C@]2(C(=O)CO)O1 (some centres not stated) | -1.73% (inactive)
23 | CC1(C)CCC(NC(=O)[C@@H](N)CCC(=O)O)CC1 | -4.96% (inactive)
24 | CCCCCCCCCCCCCCCC[N+](C)(C)CCN(Cc1ccc(OC)cc1)c1ncccn1 | 3.35% [at 20.6 µM] (inactive)
25 | CCCCN1CCCC1C(=O)Nc1c(C)cc(C)cc1C (configuration not stated) | 2.37% (inactive)
26 | CCCCCC=CCC=CCCCCCCCC(=O)OCC | 0.615% (inactive)
27 | CCN1CCCC1=O | 3.89% (inactive)
